Inconclusive results are not listed. The source made the active and inactive calls. Rule for the calls: active = hit-call score of the fitted dose curve at least 0.9, where 1 is the maximum; inconclusive = response in the unintended direction; inactive = score below 0.9.
Columns and labels:
[1] = target: human Peripheral-type Benzodiazepine Receptor (PBR), TSPO (gene 706) (UniProt P30536); test: NVS_MP_hPBR: NovaScreen (NVS) Membrane Protein Assay for human Peripheral-type Benzodiazepine Receptor (PBR) (AID 2283331);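 note: hits reduce radioligand binding relative to DMSO baseline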
Procedure, shortened: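 Radioligand displacement on human colonic cell membranes, 1 h incubation; bound radioactivity by filtration and scintillation counting. Primary screen in duplicate at 25 uM single concentration, actives followed up in concentration series; loss of binding versus DMSO.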

[2] = target: rat Peripheral-type Benzodiazepine Receptor (PBR), Tspo (gene 24230) (UniProt P16257); test: NVS_MP_rPBR: NovaScreen (NVS) Membrane Protein Assay for rat Peripheral-type Benzodiazepine Receptor (PBR) (AID 2283335)
Procedure, shortened: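 Rat kidney membranes; radioligand binding with displacement, filter-based scintillation counting, 1 h incubation. Primary screen in duplicate at 25 uM, actives followed in concentration series; loss of binding vs DMSO.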

[3] = target: bovine Estrogen Receptor (ER), ESR1 (gene 407238) (UniProt P49884); test: NVS_NR_bER: NovaScreen (NVS) Nuclear Receptor Binding Assay for bovine Estrogen Receptor (ER) (AID 2283345);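 note: actives lower the bound radioligand count which means they displace the ER ligand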
Procedure, shortened: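 Bovine uterine membranes; tritiated or iodinated radioligand; competitive displacement; 18 h; scintillation read; DMSO negative control; 25 uM duplicates, then concentration series for actives.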

[4] = target: chimpanzee Androgen Receptor (AR), AR (gene 747460) (UniProt O97775); test: NVS_NR_cAR: NovaScreen (NVS) Nuclear Receptor Binding Assay for chimpanzee Androgen Receptor (AR) (AID 2283346);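 note: radioligand displacement from AR measured by scintillation counting in a cell-free assay; a loss of bound radioligand signal versus DMSO counts as binding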
Procedure, shortened: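 Radioligand binding to chimpanzee AR expressed in Sf9/Sf21 cells, cell-free, measured 72 h after dosing by lysate-based scintillation counting. Loss of signal vs DMSO; initial duplicate screen at 25 uM, actives retested in concentration series.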

[5] = target: Estrogen receptor (Homo sapiens) (UniProt P03372); test: NVS_NR_hER: NovaScreen (NVS) Nuclear Receptor Binding Assay for human Estrogen Receptor (ER) (AID 2283348)
Procedure, shortened: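 Radioligand competitive displacement binding to estrogen receptor from MCF7 extract, cell-free; 18 h after dosing, scintillation read-out. Primary screen in duplicate at 25 uM; actives followed up in concentration series; loss of signal vs DMSO.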

[6] = target: Estrogen receptor (Homo sapiens) (UniProt P03372); test: OT_ER_ERaERa_1440: Odyssey Thera (OT) 24-hour HEK293T Protein-Complementation Assay for Estrogen Receptor-alpha/-alpha Homodimer (AID 2283349);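 note: hits raise fluorescence above DMSO for agonists and antagonists alike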
Procedure, shortened: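 HEK293T cells stably expressing the human ER alpha ligand-binding domain (aa 310-547) as a homodimer PCA were dosed for 24 hours. Fluorescence intensity was read by laser scanning cytometry, and gain of signal was fitted relative to DMSO vehicle.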

[7] = target: Retinoic acid receptor alpha (Homo sapiens) (UniProt P10276); test: NVS_NR_hRAR_Antagonist: NovaScreen (NVS) Nuclear Receptor Binding Assay for human Retinoic Acid Alpha Receptor Antagonism (RAR) (AID 2283358)
Procedure, shortened: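 Cell-free TR-FRET binding assay with extracted human RARalpha in antagonist mode, read 2 h after dosing. Loss of signal was fitted relative to DMSO; the primary screen used 25 uM in duplicate, with concentration series on follow-up.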

[8] = target: human Peroxisome Proliferator-activated Receptor alpha (PPARa), PPARA (gene 5465) (UniProt Q07869); test: NVS_NR_hPPARa: NovaScreen (NVS) Nuclear Receptor Binding Assay for human Peroxisome Proliferator-activated Receptor alpha (PPARa) (AID 2283359);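 note: activity means loss of TR-FRET signal versus DMSO baseline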
Procedure, shortened: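 Cell-free TR-FRET binding assay with extracted PPARα protein, read 1 h after dosing. Primary screen in duplicate at 25 uM, with actives retested in concentration series. Loss of signal versus DMSO.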

[9] = target: Estrogen receptor (Homo sapiens) (UniProt P03372); test: OT_ER_ERaERa_0480: Odyssey Thera (OT) 8-hour HEK293T Protein-Complementation Assay for Estrogen Receptor-alpha/-alpha Homodimer (AID 2283351);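 note: rise in fluorescence from reassembled reporter fragments on ERα LBD homodimer in nucleus or whole cell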
Procedure, shortened: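 The readout is complementation of fragments fused to the human ER alpha ligand-binding domain (aa 310-547), stably expressed in HEK293T cells. After 8 h of exposure, the increase in nuclear/cytoplasmic fluorescence was measured by laser scanning cytometry and fitted relative to DMSO.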

[10] = target: rat Thyrotropin Releasing Hormone Receptor (TRH), Trhr (gene 25570) (UniProt Q01717); test: NVS_GPCR_rTRH: NovaScreen (NVS) G Protein-Coupled Receptor Assay for rat Thyrotropin Releasing Hormone Receptor (TRH) (AID 2283329);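 note: hit means lower bound tracer signal versus DMSO baseline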
Procedure, shortened: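 Test compounds are screened at 25 uM in duplicate against radioligand binding in rat forebrain membranes, with active pairs followed up over a concentration range. Detection uses filter-based radiodetection after a 4 h exposure.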

[11] = target: T1, Estrogen receptor (Homo sapiens) + Estrogen receptor beta (Homo sapiens) (UniProt P03372+Q92731); test: OT_ER_ERaERb_0480: Odyssey Thera (OT) 8-hour HEK293T Protein-Complementation Assay for Estrogen Receptor-alpha/-beta Heterodimer (AID 2283352)
Procedure, shortened: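 Increase in mean fluorescence intensity, measured by laser scanning plate cytometry, reported ER-alpha/ER-beta LBD complementation in HEK293T cells after 8 h chemical exposure. DMSO served as baseline; basal signal is low, punctate and cytoplasmic.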

[12] = target: T1, Estrogen receptor (Homo sapiens) + Estrogen receptor beta (Homo sapiens); test: OT_ER_ERaERb_1440: Odyssey Thera (OT) 24-hour HEK293T Protein-Complementation Assay for Estrogen Receptor-alpha/-beta Homodimer (AID 2283356);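 note: heteromer of ER alpha and ER beta binding domains; hits raise reporter fluorescence and both agonists and antagonists give an increase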
Procedure, shortened: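 Heterodimerisation of ERα (aa 310-547) and ERβ (aa 263-489) ligand binding domains was tracked as fluorescence gain in stably transfected HEK293T cells following 24 h dosing, normalised to DMSO controls.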

[13] = target: Estrogen receptor beta (Homo sapiens) (UniProt Q92731); test: OT_ER_ERbERb_0480: Odyssey Thera (OT) 8-hour HEK293T Protein-Complementation Assay for Estrogen Receptor-beta/-beta Homodimer (AID 2283357);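 note: active means signal gain over DMSO baseline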
Procedure, shortened: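 Fluorescence intensity, nuclear for agonists and nuclear plus cytoplasmic for antagonists, was quantified by laser scanning cytometry versus vehicle after 8 h treatment. The cells were HEK293T stably carrying ER beta LBD fragment-complementation partners.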

[14] = target: Androgen Receptor/SRC-1 Co-activator, AR (gene 367) (UniProt P10275); test: OT_AR_ARSRC1_0480: Odyssey Thera (OT) 8-hour HEK293T Protein-Complementation Assay for Androgen Receptor/SRC-1 Co-activator (AID 2283354);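 note: hits raise the complementation signal above DMSO so AC50 marks enhancers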
Procedure, shortened: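 HEK293T cells stably expressing AR and SRC-1 fused to Venus YFP fragments, imaged 8 h after dosing. Complementation fluorescence scored as nuclear/cytoplasmic ratio at 488 nm in at least 400 cells per image; gain fitted versus DMSO.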

[15] = target: Sodium channel protein type 1 subunit alpha (Rattus norvegicus) (UniProt P04774); test: NVS_IC_rNaCh_site2: NovaScreen (NVS) Ion Channel Assay for rat Sodium Channel, Site 2 (NaCh) (AID 2283322);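 note: hit means loss of radioligand binding signal relative to DMSO so AC50 marks displacement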
Procedure, shortened: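 Membranes: rat forebrain. Format: competitive radioligand displacement, filter separation, scintillation readout, 1 h exposure. Primary screen in duplicate at 25 uM; actives retested in concentration series.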

[16] = target: rat Neonicotinoid receptor (NNR), Chrna7 (gene 25302) (UniProt Q05941); test: NVS_LGIC_rNNR_BungSens: NovaScreen (NVS) Ligand-Gated Ion Channel Assay for rat Neonicotinoid receptor (NNR) (AID 2283315)
Procedure, shortened: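 Radioligand displacement binding on rat cortical membranes, 2.5 h incubation, filtration and scintillation counting. Loss of specific binding fitted relative to DMSO.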

[17] = target: rat Gamma-Aminobutyric Acid Type A Receptor, Non-Selective (GABAR-NonSelective), Gabra1 (gene 29705) (UniProt P62813); test: NVS_LGIC_rGABAR_NonSelective: NovaScreen (NVS) Ligand-Gated Ion Channel Assay for rat Gamma-Aminobutyric Acid Type A Receptor, Non-Selective (GABAR-NonSelective) (AID 2283326)
Procedure, shortened: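 Radioligand displacement on rat whole-brain extract, 1 h, filter scintillation readout; signal loss fitted versus DMSO. Primary screen in duplicate at 25 uM; hits (e.g. ≥30% inhibition) retested in concentration-response up to 50 uM.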

[18] = target: bovine Gamma-Aminobutyric Acid Type A Receptor Agonist (GABAR Agonist), GABRA1 (gene 780973) (UniProt P08219); test: NVS_LGIC_bGABAR_Agonist: NovaScreen (NVS) Ligand-Gated Ion Channel Assay for bovine Gamma-Aminobutyric Acid Type A Receptor Agonist (GABAR Agonist) (AID 2283338)
Procedure, shortened: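 Radioligand binding to bovine cerebellar membranes in agonist format, read by filter-based scintillation counting after 1 h. Primary screen in duplicate at 25 uM, with actives followed in concentration series. Gain of signal versus DMSO.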

Measured: AC50

Chain of bovine Estrogen Receptor (ER), ESR1 (gene 407238) (P49884 whole entry, looked up): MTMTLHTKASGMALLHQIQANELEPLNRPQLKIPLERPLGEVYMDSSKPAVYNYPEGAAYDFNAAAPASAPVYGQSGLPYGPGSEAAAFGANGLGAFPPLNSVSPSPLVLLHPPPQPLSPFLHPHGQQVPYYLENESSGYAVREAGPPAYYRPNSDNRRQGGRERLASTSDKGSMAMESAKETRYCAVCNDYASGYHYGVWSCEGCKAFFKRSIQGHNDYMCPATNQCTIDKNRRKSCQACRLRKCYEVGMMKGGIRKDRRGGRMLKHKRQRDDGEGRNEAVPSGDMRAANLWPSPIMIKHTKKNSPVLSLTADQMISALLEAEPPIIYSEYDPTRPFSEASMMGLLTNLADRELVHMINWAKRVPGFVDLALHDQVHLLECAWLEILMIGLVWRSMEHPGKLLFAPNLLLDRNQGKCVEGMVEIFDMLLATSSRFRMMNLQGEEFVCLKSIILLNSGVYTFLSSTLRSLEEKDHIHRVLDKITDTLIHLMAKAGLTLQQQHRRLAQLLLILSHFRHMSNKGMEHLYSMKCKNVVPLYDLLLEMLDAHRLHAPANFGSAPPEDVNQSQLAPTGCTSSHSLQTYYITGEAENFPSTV
Chain of chimpanzee Androgen Receptor (AR), AR (gene 747460) (O97775 whole entry, looked up): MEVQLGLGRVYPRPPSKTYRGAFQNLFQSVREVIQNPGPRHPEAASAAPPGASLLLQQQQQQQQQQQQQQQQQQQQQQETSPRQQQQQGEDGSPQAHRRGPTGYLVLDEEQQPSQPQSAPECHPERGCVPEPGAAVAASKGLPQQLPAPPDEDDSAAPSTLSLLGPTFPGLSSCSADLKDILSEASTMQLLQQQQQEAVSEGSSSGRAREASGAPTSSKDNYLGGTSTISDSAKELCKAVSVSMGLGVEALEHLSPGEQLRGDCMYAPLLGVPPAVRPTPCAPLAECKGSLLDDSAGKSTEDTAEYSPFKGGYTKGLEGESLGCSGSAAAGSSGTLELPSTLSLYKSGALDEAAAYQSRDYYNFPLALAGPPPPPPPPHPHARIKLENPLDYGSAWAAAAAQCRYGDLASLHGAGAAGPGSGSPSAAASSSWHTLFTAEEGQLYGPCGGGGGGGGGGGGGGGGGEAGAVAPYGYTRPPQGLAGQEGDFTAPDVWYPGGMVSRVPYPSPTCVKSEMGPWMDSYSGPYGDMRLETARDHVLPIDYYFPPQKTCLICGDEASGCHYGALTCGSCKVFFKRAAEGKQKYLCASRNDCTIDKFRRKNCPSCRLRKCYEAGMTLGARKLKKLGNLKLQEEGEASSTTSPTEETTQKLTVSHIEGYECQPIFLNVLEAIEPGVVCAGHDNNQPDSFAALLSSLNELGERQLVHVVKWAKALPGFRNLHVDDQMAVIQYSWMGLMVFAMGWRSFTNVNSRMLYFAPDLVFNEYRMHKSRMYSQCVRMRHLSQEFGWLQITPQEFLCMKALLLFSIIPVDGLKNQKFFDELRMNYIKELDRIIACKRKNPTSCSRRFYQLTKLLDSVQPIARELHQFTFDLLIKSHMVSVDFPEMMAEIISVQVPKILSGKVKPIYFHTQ
Chain of human Peripheral-type Benzodiazepine Receptor (PBR), TSPO (gene 706) (P30536 whole entry, looked up): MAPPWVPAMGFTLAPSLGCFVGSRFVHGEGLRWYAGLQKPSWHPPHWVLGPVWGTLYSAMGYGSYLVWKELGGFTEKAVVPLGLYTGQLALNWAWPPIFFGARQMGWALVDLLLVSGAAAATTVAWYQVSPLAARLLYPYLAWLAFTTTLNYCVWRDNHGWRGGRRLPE
T1 sequence (P03372 whole entry, looked up, the tested form may be a part): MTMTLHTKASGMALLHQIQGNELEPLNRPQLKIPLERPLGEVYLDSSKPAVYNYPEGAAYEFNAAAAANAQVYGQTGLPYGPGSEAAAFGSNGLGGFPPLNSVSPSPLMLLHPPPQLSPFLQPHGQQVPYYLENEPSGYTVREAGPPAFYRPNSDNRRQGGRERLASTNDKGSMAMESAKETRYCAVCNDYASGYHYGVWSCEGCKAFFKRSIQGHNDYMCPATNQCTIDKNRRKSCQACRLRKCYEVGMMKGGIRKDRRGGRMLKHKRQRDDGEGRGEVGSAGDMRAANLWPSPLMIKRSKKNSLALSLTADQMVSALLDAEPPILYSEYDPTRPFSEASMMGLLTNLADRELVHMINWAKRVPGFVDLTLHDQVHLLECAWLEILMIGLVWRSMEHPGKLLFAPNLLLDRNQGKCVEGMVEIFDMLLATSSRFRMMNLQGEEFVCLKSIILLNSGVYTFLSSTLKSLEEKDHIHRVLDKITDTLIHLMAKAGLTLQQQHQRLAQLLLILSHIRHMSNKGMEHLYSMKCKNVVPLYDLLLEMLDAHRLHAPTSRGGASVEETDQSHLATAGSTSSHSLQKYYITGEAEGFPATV
T1 sequence (Q92731 whole entry, looked up, the tested form may be a part): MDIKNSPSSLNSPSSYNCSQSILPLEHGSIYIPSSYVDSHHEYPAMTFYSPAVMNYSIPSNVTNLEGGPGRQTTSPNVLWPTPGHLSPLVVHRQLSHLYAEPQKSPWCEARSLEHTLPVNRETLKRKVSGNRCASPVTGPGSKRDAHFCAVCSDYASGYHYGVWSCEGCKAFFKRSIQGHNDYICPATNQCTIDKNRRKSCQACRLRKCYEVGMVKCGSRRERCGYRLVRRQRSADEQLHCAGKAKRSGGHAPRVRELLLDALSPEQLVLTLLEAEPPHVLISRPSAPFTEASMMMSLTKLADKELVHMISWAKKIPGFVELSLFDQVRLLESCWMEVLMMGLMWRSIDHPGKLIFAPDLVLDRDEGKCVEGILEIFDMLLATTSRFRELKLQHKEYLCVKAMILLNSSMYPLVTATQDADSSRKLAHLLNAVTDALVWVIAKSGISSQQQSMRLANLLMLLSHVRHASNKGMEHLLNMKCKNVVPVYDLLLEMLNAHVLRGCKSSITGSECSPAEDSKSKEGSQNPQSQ
Chain of Estrogen receptor (Homo sapiens) (P03372 whole entry, looked up, the tested form may be a part): as the sequence (P03372 whole entry, looked up, the tested form may be a part) above
Chain of Estrogen receptor beta (Homo sapiens) (Q92731 whole entry, looked up, the tested form may be a part): as the sequence (Q92731 whole entry, looked up, the tested form may be a part) above
Chain of rat Thyrotropin Releasing Hormone Receptor (TRH), Trhr (gene 25570) (Q01717 whole entry, looked up): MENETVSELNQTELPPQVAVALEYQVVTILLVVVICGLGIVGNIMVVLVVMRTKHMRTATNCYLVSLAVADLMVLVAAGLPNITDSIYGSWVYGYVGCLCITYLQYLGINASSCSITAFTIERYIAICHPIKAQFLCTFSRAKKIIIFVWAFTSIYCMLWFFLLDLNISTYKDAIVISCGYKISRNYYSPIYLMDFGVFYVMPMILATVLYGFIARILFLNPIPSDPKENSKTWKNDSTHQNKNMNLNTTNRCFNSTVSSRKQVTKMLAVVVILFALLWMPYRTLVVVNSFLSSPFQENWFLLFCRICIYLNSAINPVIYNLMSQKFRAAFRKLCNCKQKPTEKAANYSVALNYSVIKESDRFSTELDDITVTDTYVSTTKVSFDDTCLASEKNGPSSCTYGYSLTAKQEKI
Chain of rat Peripheral-type Benzodiazepine Receptor (PBR), Tspo (gene 24230) (P16257 whole entry, looked up): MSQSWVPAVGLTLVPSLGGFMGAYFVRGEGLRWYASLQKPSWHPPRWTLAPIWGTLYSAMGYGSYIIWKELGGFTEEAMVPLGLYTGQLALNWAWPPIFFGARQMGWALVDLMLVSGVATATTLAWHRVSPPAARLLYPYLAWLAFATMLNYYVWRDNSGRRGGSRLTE
Chain of Retinoic acid receptor alpha (Homo sapiens) (P10276 whole entry, looked up): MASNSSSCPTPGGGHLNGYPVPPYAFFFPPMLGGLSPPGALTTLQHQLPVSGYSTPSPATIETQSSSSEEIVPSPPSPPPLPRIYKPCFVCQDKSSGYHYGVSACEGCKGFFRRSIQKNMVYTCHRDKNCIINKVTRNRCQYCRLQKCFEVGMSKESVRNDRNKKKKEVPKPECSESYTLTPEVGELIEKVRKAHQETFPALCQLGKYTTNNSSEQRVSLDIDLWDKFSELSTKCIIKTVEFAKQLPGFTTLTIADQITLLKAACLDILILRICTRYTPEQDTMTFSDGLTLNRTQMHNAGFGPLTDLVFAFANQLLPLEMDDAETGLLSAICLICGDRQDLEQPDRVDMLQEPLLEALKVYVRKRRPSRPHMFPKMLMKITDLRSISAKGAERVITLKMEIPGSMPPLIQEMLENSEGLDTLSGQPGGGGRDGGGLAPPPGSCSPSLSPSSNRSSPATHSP

CCCCC/C=C\C/C=C\CCCCCCCC(=O)O
inactive: [3] | [6] | [7]
active: [1] 5.35 µM | [2] 5.8 µM | [4] 25 µM | [5] 25 µM | [8] 13.1 µM

O=C(O)c1cc(O)c2ccccc2c1O
active: [1] 18 µM | [2] 13.6 µM | [4] 35 µM
inactive: [3] | [6] | [9]

CCCCC(CC)COS(=O)(=O)O (centres undefined)
inactive: [10] | [6] | [11] | [12]

CC/C=C\C/C=C\C/C=C\CCCCCCCC(=O)OC
active: [1] 7.69 µM | [2] 13.3 µM

CC(=O)OC(C)c1ccccc1 (centres undefined)
inactive: [10] | [4] | [6] | [11] | [12] | [13]

CCOC(=O)c1ccccc1C
inactive: [10] | [6] | [9] | [11] | [12] | [13]

CN(C)Cc1cc(CN(C)C)c(O)c(CN(C)C)c1
inactive: [10] | [5] | [6] | [14]

CCOC(=O)c1ccc(C)cc1
inactive: [10] | [6] | [9] | [11] | [12]

CC(C)(C)NC(=O)[C@H]1CC[C@H]2[C@@H]3CC[C@H]4NC(=O)C=C[C@]4(C)[C@H]3CC[C@]12C
inactive: [10] | [3] | [4] | [9]
active: [6] 75 µM

CC(CCC(=O)O)(c1ccc(O)cc1)c1ccc(O)cc1
active: [3] 12.2 µM | [5] 4.34 µM | [6] 55.5 µM | [11] 39.1 µM | [12] 60.1 µM | [13] 31.8 µM
inactive: [10] | [9]

CCCCCCC=O
inactive: [10] | [6] | [9]

CCC(C)C(=O)OC (centres undefined)
inactive: [15]

CC1=CP(=O)(c2ccccc2)CC1 (centres undefined)
inactive: [16]

CCN1CN(CC)CN(CC)C1
inactive: [10] | [4] | [6] | [12] | [13]

O=C(OCc1ccccc1)c1ccc(O)cc1
inactive: [10]
active: [1] 6.36 µM | [2] 3.77 µM | [3] 1.18 µM | [4] 25 µM | [5] 0.212 µM | [6] 37.3 µM | [11] 4.92 µM | [12] 33.6 µM | [13] 3.98 µM

CCCCNC(=S)NCCCC
inactive: [10] | [1] | [6] | [9] | [11] | [12] | [13]
active: [2] 5.23 µM

Nc1ccc(C(=O)O)cc1
active: [17] 2.62 µM
inactive: [6] | [9] | [11] | [12] | [13] | [7]

CCOC(=O)C1=NN(c2ccc(Cl)cc2Cl)C(C)(C(=O)OCC)C1 (centres undefined)
active: [1] 10.9 µM | [2] 9.42 µM

CC(C)[N+](C)(CCOC(=O)C1c2ccccc2Oc2ccccc21)C(C)C
active: [16] 9.05 µM | [15] 10.1 µM

CCCCCCCCCC[N+](C)(CCCCCCCCCC)CCC[Si](OC)(OC)OC
active: [12] 11.8 µM | [8] 8.29 µM
inactive: [10] | [3] | [5] | [6] | [9] | [7]

Nc1nc(N)nc(-c2ccccc2)n1
inactive: [15] | [3]

Cc1ccc([N+](=O)[O-])cc1N
active: [17] 13.8 µM | [4] 20.8 µM
inactive: [6] | [9] | [11] | [12]

COc1ccc(C(=O)/C(Br)=C\C(=O)O)cc1
active: [1] 9.63 µM

CCCCCCO
inactive: [10] | [6] | [9] | [8]

CC1=NN(c2ccc(S(=O)(=O)O)cc2)C(=O)C1N=Nc1ccccc1 (centres undefined)
inactive: [10] | [6] | [9]

CC1=CCC2CC1C2(C)C (centres undefined)
inactive: [10] | [6] | [9] | [11] | [12] | [13]

C1CNCCN1
active: [17] 3.59 µM | [18] 25 µM
inactive: [6] | [9] | [11] | [12] | [13]

Oc1ccc(-c2ccccc2)c(Cl)c1
inactive: [10] | [3] | [5] | [6] | [13] | [8]
active: [4] 14.1 µM | [9] 12.2 µM | [11] 12.2 µM | [14] 31.5 µM | [12] 15.9 µM

CCCCC(C=O)CC (centres undefined)
inactive: [10] | [6] | [9] | [11] | [12] | [13]

C=C1C[C@H]2[C@@H]3C=C(C)C4=CC(=O)CC[C@]4(C)[C@H]3CC[C@]2(C)[C@@]1(OC(C)=O)C(C)=O
inactive: [10] | [3] | [6] | [9] | [13]
active: [1] 0.732 µM | [4] 0.33 µM | [5] 0.0185 µM | [14] 5.8 µM | [12] 16.9 µM

CC(=O)OC1CCCCC1C(C)(C)C (centres undefined)
inactive: [10] | [6] | [9] | [11] | [14] | [12] | [13]

Reference: PubChem BioAssay (EPA / NIEHS)
